What all share (set-up): scale not given: direction of the effect not stated beside the values
Assay [1] has as its target Protein translocase subunit SecA (Escherichia coli (strain K12)) (UniProt P10408). Put plainly: Assay to Identify E. coli SecA ATPase Inhibitors. It is filed as functional. The following applies: 30 µM.
The target in assay [2] is T1, Ubiquitin-activating enzyme e1, putative (Leishmania donovani (strain BPK282A1)) (UniProt E9BSI1).
T1 sequence (whole entry): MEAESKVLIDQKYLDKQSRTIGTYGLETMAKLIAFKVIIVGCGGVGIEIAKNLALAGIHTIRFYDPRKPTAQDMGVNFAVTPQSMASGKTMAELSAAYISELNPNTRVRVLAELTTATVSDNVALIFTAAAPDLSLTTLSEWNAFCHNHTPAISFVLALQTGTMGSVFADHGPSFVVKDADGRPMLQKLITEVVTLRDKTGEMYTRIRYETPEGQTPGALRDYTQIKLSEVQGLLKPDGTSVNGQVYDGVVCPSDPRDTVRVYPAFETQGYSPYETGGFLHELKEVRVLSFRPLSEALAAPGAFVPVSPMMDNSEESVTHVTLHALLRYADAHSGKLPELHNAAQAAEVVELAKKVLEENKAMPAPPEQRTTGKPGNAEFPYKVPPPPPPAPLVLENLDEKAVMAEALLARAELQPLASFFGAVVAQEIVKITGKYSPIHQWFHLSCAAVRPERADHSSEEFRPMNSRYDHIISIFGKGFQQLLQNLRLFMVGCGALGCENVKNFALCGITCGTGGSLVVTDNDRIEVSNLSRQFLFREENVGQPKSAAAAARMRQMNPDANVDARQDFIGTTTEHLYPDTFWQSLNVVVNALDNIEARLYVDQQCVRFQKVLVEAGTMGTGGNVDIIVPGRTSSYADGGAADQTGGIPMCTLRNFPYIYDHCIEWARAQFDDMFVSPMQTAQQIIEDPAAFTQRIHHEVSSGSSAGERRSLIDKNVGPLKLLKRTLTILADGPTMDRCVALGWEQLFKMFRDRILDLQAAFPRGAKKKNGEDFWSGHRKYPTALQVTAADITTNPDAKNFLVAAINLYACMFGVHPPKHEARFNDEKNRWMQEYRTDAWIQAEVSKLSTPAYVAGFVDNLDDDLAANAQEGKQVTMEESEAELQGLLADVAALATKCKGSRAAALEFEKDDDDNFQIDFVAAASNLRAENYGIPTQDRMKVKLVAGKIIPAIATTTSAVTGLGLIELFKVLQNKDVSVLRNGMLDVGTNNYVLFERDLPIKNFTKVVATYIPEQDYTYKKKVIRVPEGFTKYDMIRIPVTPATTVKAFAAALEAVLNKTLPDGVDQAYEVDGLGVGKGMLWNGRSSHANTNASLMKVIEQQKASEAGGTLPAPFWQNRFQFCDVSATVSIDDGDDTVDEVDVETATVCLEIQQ
Put plainly: Leishmania donovani Ubiquitin Activating Enzyme (LdE1). It is filed as functional. The following applies: 30 µM.

The target of assay [3] is Sialic acid-binding Ig-like lectin 9 (Homo sapiens) (UniProt Q9Y336). Put plainly: Hs-Siglec9 ALPHAscreen SOP 20170721. The following applies: 10 µM.
A further assay relates to Trypanosoma cruzi. Description: Trypanosoma cruzi phosphomannomutase and mannose-1-phosphate guanylyltransferase assay. It is filed as functional. The following applies: 10 µM.
The target in assay [4] is T2, Arginase-2, mitochondrial (Homo sapiens) (UniProt P78540).
T2 sequence (whole entry): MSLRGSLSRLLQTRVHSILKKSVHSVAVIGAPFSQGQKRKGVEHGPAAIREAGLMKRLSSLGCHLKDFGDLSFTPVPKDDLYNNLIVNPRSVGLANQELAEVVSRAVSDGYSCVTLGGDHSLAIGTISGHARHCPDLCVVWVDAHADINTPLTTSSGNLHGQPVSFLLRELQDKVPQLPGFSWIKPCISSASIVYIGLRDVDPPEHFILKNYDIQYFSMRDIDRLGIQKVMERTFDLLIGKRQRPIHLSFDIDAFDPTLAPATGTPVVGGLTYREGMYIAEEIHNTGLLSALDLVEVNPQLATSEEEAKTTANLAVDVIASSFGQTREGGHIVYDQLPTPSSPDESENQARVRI
Description: in vitro enzyme assay to detect the production of urea directly proportional to the activity of Arginase II. Further: in the data most compounds retested in dose-response had high values. It is filed as functional. The following applies: 33.3 µM.

The target in assay [5] is T3, Proteasome subunit beta (Trypanosoma cruzi) (UniProt O96673).
T3 sequence (whole entry): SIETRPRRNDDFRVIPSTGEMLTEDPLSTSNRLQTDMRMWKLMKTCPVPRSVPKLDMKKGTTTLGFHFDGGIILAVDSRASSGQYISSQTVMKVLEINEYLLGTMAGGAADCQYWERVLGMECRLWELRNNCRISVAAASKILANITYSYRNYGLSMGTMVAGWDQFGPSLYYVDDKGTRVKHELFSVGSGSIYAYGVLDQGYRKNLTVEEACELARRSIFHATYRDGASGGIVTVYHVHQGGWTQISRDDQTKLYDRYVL
Put plainly: Trypanosoma cruzi proteasome chymotrypsin-like activity (TcProtChymo) assay. Further: in the data most compounds retested in dose-response had high values. It is filed as functional. The following applies: 9.37 µM.

The species named for another assay is Homo sapiens. Put plainly: To identify inhibition of the IFN signalling (Jak-Stat) pathway via expression of an eGFP reporter gene under the control of an IFN-stimulated response element (ISRE) containing MxA promoter. The following applies: 30 µM. It is filed as functional.
Assay [6] concerns the target T4, Tyrosyl-tRNA synthetase, putative (Trypanosoma cruzi (strain CL Brener)) (UniProt Q4DSP6).
T4 sequence (whole entry): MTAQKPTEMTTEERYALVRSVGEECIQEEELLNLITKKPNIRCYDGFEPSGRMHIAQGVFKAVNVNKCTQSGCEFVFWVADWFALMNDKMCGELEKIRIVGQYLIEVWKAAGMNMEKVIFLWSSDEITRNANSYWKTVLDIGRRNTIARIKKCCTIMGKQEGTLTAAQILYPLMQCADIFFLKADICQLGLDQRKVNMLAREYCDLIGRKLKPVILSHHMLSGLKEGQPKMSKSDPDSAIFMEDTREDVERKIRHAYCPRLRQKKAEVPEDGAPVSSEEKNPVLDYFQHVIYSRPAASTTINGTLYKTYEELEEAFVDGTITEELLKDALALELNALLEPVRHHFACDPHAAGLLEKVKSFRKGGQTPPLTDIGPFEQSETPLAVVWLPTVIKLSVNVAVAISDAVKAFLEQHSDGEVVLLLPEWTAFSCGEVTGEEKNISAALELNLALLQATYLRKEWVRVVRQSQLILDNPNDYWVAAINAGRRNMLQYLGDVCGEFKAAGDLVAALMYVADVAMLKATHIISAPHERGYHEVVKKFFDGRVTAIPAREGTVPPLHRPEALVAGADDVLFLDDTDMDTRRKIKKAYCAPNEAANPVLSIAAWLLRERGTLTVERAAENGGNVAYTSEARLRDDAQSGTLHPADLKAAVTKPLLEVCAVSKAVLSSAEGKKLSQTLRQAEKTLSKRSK
Put plainly: Trypanosoma cruzi tyrosyl tRNA synthetase (TcYRS) _High Tyrosine SOP. Further: in the data most compounds retested in dose-response had high values. The following applies: 30 µM. It is filed as functional.

Assay [7] addresses T4, Tyrosyl-tRNA synthetase, putative (Trypanosoma cruzi (strain CL Brener)). Put plainly: Trypanosoma cruzi tyrosyl tRNA synthetase (TcYRS) SOP. It is filed as functional. The following applies: 30 µM.
For assay [8], the target named is Chromo domain-containing protein 1 (Saccharomyces cerevisiae (strain ATCC 204508 / S288c) (Baker's yeast)) (UniProt P32657). Description: ScCHD-1 Enzyme Inhibition Assay. Further: in the data most compounds retested in dose-response had high values. It is filed as functional. The following applies: 30 µM.

Each structure is given as a SMILES string. For some of these results: Measured potencies and affinities stand elsewhere.

Sequence of Protein translocase subunit SecA (Escherichia coli (strain K12)) (P10408 whole entry): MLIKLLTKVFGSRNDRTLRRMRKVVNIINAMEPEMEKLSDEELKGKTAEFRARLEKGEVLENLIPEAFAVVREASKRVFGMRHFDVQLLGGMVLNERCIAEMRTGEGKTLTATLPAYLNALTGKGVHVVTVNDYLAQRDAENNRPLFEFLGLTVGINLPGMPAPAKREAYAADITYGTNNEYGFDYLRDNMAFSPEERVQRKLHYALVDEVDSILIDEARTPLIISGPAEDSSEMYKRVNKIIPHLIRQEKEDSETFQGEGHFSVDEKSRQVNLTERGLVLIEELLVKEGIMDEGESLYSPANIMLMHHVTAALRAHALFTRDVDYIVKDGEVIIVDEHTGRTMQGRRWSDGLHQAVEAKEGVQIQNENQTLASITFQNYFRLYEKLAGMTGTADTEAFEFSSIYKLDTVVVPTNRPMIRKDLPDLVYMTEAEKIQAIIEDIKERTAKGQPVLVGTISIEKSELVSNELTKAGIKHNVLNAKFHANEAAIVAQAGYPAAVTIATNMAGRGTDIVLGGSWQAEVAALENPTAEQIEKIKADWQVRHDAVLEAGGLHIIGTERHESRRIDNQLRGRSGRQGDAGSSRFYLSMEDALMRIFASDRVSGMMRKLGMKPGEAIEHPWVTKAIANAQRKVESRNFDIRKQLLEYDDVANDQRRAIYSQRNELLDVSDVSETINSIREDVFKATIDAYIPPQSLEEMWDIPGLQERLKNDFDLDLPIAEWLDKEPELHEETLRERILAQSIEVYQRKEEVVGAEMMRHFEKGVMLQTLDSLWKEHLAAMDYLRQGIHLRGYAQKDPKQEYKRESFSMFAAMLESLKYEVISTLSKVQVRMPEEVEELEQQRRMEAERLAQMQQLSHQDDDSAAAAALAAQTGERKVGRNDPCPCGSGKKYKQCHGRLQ
Sequence of Sialic acid-binding Ig-like lectin 9 (Homo sapiens) (Q9Y336 whole entry): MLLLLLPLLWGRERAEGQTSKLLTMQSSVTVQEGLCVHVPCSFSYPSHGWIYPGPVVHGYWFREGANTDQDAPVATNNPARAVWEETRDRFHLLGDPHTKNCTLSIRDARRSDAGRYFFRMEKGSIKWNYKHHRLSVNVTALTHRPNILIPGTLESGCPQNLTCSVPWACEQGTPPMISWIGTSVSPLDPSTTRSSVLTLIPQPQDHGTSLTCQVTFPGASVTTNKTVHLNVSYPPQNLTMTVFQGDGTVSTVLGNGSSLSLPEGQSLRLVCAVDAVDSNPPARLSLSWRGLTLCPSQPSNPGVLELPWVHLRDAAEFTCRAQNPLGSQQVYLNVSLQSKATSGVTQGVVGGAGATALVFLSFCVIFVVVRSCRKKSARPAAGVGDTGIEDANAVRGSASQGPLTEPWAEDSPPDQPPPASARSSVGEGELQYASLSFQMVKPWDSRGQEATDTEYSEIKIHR
Sequence of Chromo domain-containing protein 1 (Saccharomyces cerevisiae (strain ATCC 204508 / S288c) (Baker's yeast)) (P32657 whole entry, the tested form may be a part): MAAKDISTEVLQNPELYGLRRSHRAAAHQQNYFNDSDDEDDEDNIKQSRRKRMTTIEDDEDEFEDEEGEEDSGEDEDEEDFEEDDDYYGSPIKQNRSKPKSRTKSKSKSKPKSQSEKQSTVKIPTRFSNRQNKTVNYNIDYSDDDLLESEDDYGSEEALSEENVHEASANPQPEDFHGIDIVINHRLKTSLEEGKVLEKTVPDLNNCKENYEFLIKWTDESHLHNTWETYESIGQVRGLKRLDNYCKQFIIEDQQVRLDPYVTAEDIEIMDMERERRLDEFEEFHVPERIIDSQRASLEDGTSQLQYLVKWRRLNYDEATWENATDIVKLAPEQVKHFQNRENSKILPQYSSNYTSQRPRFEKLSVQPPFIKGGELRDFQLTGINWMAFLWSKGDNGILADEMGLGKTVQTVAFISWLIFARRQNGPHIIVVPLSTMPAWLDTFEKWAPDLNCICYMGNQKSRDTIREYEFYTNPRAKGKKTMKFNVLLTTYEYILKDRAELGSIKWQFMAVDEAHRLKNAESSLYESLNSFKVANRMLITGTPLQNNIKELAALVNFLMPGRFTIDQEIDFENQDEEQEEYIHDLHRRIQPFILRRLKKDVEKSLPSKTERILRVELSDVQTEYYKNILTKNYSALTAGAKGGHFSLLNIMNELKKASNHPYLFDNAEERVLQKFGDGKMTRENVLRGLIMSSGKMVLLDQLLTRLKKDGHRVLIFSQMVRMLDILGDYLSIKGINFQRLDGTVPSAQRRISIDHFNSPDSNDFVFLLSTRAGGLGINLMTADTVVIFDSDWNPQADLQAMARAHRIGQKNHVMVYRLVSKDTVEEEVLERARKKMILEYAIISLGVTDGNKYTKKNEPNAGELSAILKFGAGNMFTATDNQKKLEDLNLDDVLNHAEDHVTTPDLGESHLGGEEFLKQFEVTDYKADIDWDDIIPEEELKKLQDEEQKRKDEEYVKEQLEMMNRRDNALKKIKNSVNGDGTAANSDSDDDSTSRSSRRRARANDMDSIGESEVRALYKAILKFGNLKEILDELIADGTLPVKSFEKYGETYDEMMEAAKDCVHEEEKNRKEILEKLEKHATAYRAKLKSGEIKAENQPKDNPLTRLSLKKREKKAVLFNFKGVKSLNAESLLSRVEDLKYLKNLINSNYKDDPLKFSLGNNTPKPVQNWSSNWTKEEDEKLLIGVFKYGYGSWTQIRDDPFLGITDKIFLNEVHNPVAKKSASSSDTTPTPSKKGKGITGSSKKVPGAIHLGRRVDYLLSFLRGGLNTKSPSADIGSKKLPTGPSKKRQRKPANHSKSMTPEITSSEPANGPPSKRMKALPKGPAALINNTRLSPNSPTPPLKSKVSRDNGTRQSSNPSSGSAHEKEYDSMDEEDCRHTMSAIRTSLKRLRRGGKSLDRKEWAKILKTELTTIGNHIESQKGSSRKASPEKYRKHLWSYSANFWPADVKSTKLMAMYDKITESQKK

With `O=C(Nc1cccc(N2CCCC2)c1)C1CCCN1c1nccs1` (stereo not given), the Percent Effect is -2.06% in assay [1]; -15.4% in [2]; 6.8% in [3]; 8.92% in the assay with Trypanosoma cruzi; -1.23% in assay [4]; 1.79% in [5]. In addition, the Percent Effect was -2.5% in the assay filed under Homo sapiens, 8.13% in [6], -1.21% in assay [7] and -2.52% in assay [8].

As to `CC(=O)N1CCC2(CCCN(Cc3ccc(Cl)c(C(F)(F)F)c3)C2)C1` (stereo not given), the Percent Effect is -6.95% in assay [1]; 3.9% in [2]; -5.84% in [3]; 1.07% in the assay with Trypanosoma cruzi; -1.22% in [4]; 1.15% in assay [5]. Further, the Percent Effect is -5.5% in the assay listed under Homo sapiens, -8.95% in [6], 10.3% in [7] and 0.22% in assay [8].

As to `CS(=O)(=O)NCc1ncn2c1CN(C(=O)CC1CCCC1)CCC2`, the Percent Effect is -1.59% in [1]; -1.3% in assay [2]; -3.12% in [3]; -4.77% in the assay on Trypanosoma cruzi; -0.81% in assay [4]; 2.91% in [5]. Besides, the Percent Effect in the assay filed under Homo sapiens is 12.6%; in assay [6], 1.58%; in assay [7], -2.56%; in assay [8] it was -0.829%.

As to `CCOc1ccccc1C(=O)N1CCCC1c1ncc2c(n1)CCNC2` (stereo not given), the Percent Effect in assay [1] is -5.15%; in assay [2], 4%; in [3], -1.2%; with Trypanosoma cruzi, -5.72%; in assay [4], -4.42%; in assay [5], 7.06%. Besides, the Percent Effect in the assay filed under Homo sapiens is 10.5%; in assay [6], -6.35%; in assay [7], -2.5%; in assay [8] it was -31.8%.

As for `O=C1CC2(CCN(Cc3ccoc3)C2)CN1c1ccc2c(c1)OCO2` (stereo not given), the Percent Effect is -7.31% in [1]; 1.3% in assay [2]; -0.448% in assay [3]; 1.85% with Trypanosoma cruzi; 0.81% in assay [4]; 4.68% in [5]. Besides, the Percent Effect was 4.43% in the assay listed under Homo sapiens, 7.89% in assay [6], 10.3% in assay [7] and -0.51% in assay [8].

As for `CCCc1cc(C(=O)N2CCCC2c2cccnc2)[nH]n1` (stereo not given), the Percent Effect in assay [1] was -2.28%; in [2], 13.5%; in assay [3], 7.33%; with Trypanosoma cruzi it was 2.81%; in assay [4] it was 4.54%; in assay [5] it was 17.1%. Moreover, the Percent Effect in the assay listed under Homo sapiens was 10.1%; in assay [6], 4.79%; in assay [7], 14.6%; in assay [8], -3.7%.

For the compound `CN(C)c1cc(C(=O)N2CCN(c3cnccn3)CC2)ccn1`, the Percent Effect in assay [1] was -1.53%; in [2], 10.3%; in [3], 0.94%; with Trypanosoma cruzi, 3.1%; in assay [4] it was 2.46%; in [5], 3.16%. For the same compound, the Percent Effect in the assay filed under Homo sapiens was 3.38%; in assay [6], 5.26%; in assay [7] it was 10.8%; in assay [8], -7.53%.

Regarding `Cc1ncsc1-c1nnc(C2CCN(CC3CCCCC3)CC2)o1`, the Percent Effect was 1.3% in [1]; 14.7% in assay [2]; -11.6% in assay [3]; -1.97% in the assay with Trypanosoma cruzi; 0.443% in assay [4]; 14.8% in assay [5]. The Percent Effect in the assay listed under Homo sapiens was 25.8%; in assay [6], -3.17%; in assay [7], 5%; in assay [8] it was -21.3%.

With `COCCN1CC[C@]2(CN(C(=O)c3cccs3)C[C@H]2C)C1=O`, the Percent Effect in [1] was 0.25%; in assay [2], 1.3%; in assay [3], 1.96%; in the assay with Trypanosoma cruzi it was -0.938%; in assay [4] it was -0.457%; in [5], 9.7%. The Percent Effect in the assay filed under Homo sapiens was 0.303%; in assay [6], 0.966%; in [7], 0%; in assay [8] it was 0.0651%.

For the compound `CCNc1nc2c(s1)C(=O)CN(C(=O)NCCc1ccccc1)C2`, the Percent Effect in [1] was -3.42%; in assay [2], 5.33%; in assay [3] it was -0.604%; in the assay on Trypanosoma cruzi, -6.43%; in [4], 3.99%; in assay [5], -1.95%. Moreover, the Percent Effect was 9.15% in the assay listed under Homo sapiens, 1.58% in [6], 2.56% in assay [7] and 2.08% in [8].

These data come from ChEMBL document CHEMBL3988442, “University of Dundee, Small-Polar-MMV Screening Library” (2021).
